“And” between values parts separate entries of the source, which are not always exact repeats. Equal values may be shown once. This is part of a sample that, as a whole, favours compounds with a hit. Of some 83,000 tested, about 20% had one in any assay.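 Assay: single dose, 48 h. Readout: percent growth (0 = no net growth; negative = cell death). Active: <10.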 The source made the active and inactive calls.

For this test, the system named is HL-60(TB) leukemia. The test can be described thus: NCI-60 one-dose screen, 48 h (100 = growth as untreated, 0 = no growth, -100 = all killed). Conditions: 10 µM unless noted.
Regarding `CCOC(=O)Nc1nc2ccccc2[nH]1`, the growth is 101% (inactive) and -38.2% (active).

With `CCCCc1ccc(Nc2ccc(Nc3ccc(CCCC)cc3S(=O)(=O)O)c3c2C(=O)c2ccccc2C3=O)c(S(=O)(=O)O)c1`, the growth is 96% (inactive).

As to `CSc1n(Cc2ccc3ccccc3c2)c(C)c[n+]1Cc1ccc2ccccc2c1`, the growth was -45% (active).

As to `Nc1ccc(-c2cc3c(Nc4ccc(OCc5cccc(F)c5)c(Cl)c4)ncnc3s2)cc1`, the growth is 48.3% (inactive).

`Nc1nc2c(c3ncccc13)C(c1ccc(Cl)c(Cl)c1)Cc1ncccc1-2` (stereo unspecified): the growth is -7.14% (active).

As for `CCN(CC)c1ccc(/C=C/c2ccc3cc(C)ccc3[n+]2CC)cc1`, the growth is -41.5% (active).

For the molecule `COc1cc2c(c(OC)c1OC)CCC(c1cccc(C(=O)Nc3cccc(Br)c3)c1)O2` (stereo unspecified), the growth was 101% (inactive).

Regarding `COc1cccc(C2CC(c3cc(OC)c(OC)c(OC)c3)=NN2)c1` (stereo unspecified), the growth is 55.1% (inactive).

As for `CCOC(=O)c1cc2c(n1Cc1ccccc1OC)-c1oncc1CCC2`, the growth is 14.4% (inactive).

In the case of `O=C(O)C1CCN(S(=O)(=O)c2ccc(-c3ccccc3)cc2)CC1`, the growth was 45.6% (inactive).

Turning to `O=C1Cc2ccccc2C(=O)N1`, the growth is 67.6% (inactive).

For the molecule `CC(=O)Nc1ccc(O)cc1`, the growth was 88.3% (inactive) and 74.2% (inactive).

On to `COC(=O)/C=C1/SC(=Nc2ccc(C)cc2)N(CCc2c[nH]c3ccc(O)cc23)C1=O`, for which the growth was 49.3% (inactive).

`CC(=O)Nc1cccc2cc(O)ccc12`: the growth is 114% (inactive) and 76.6% (inactive) and 104% (inactive).

For the molecule `Cn1c(=O)[nH]c(=O)c2nc(CCC(=O)NCCC(=O)O)c(=O)[nH]c21`, the growth is 101% (inactive).

Regarding `COc1ccc(-c2cn(-c3cccc(C(=O)/C=C/c4ccc(O)c(OC)c4)c3)c(=O)[nH]2)cc1`, the growth is -2.62% (active).

Turning to `Nc1c2c(nc3ccc(Br)cc13)CC(c1ccccc1)CC2=O` (stereo unspecified), the growth is 10.7% (inactive).

As for `CCOc1cc2ncc(C#N)c(Nc3ccc(F)c(Cl)c3)c2cc1NC(=O)CC1CCSS1` (stereo unspecified), the growth was -33.9% (active).

As to `COc1ccc(C2c3cccn3-c3ccccc3N2C(C)=O)cc1` (stereo unspecified), the growth is -49.9% (active).

As to `O=C(Nc1ccc(Nc2ccncc2)cc1)c1ccc(Nc2ccnc3ccc([N+](=O)[O-])cc23)cc1[N+](=O)[O-]`, the growth is 88.8% (inactive).

In the case of `CCCNC(=O)Oc1ccc(/C(=C(\C)c2ccccc2)c2ccc(OCCN3CCCCC3)cc2)cc1`, the growth is 63.1% (inactive).

In the case of `O=C(Nc1nn(-c2ccc(Cl)cc2Cl)nc1-c1ccccc1)c1ccccc1`, the growth was 83.8% (inactive).

On to `O=C(c1ccc(-c2nc(CSc3nc4ccccc4s3)no2)cc1)N1CCSCC1`, for which the growth is 27% (inactive).

With `Cc1cc(=O)[nH]c(O)c1C#N`, the growth is 109% (inactive) and 137% (inactive).

Turning to `O=C(N/N=C/c1ccc(F)cc1)c1ccccc1Nc1cccc(C(F)(F)F)c1`, the growth is 88.1% (inactive).

For `CCCCOc1nc2ccccc2cc1/C=C/c1cc(/C=C/c2cc3ccccc3nc2OCCCC)n(-c2ccccc2)n1`, the growth was 97.5% (inactive).

For the molecule `CC1(C)C2CC1C1(/C=N\Nc3ccccc3)C(C2)C(C#N)(C#N)C1(C#N)C#N` (stereo unspecified), the growth was 89.9% (inactive).

On to `CN(C)CCCOc1ccc(OCCCN(C)C)c2c1C(=O)c1ccccc1C2=O`, for which the growth is 5.97% (active).

`O=C(Nc1ccc(Cl)c(Cl)c1)Nc1ccc(Cl)c(Cl)c1`: the growth was -56.8% (active) and 13% (inactive).

`CCOc1nc(-c2ccccc2)cc2c(O)c(C(=O)N/N=C/c3ccccc3)[nH]c(=O)c12`: the growth is 101% (inactive).

As for `CN1CCN(CC#CCn2c3c(c4ccccc42)C[C@]2(C)[C@H]4CC[C@@H]5[C@H]6[C@H]7OC(=O)[C@@]6(CCC7(C)C)CC[C@@]5(C)[C@]4(C)CC[C@H]2C3(C)C)CC1`, the growth was 66.3% (inactive).

As to `NC1(c2ccc(-c3nc4ccn5c(=O)[nH]nc5c4cc3-c3ccccc3)cc2)CCC1`, the growth is 50.1% (inactive).

On to `CCn1cc(C(=O)O)c(=O)c2cc(F)c(N3CCN(CC(=O)Nc4ccc(C(C)=O)cc4)CC3)cc21`, for which the growth was 95.7% (inactive).

With `NC(=Nc1ccc(N)cc1)C(N)=Nc1ccc(N)cc1`, the growth was 59.6% (inactive).

As to `COc1ccc(-c2nnc(-c3ccc4c(c3)nc(-c3ccncc3)n4C3CCCCC3)o2)cc1`, the growth was 46.1% (inactive).

For `O=C(Nc1ccccc1)Nc1cccc(-n2cc(-c3ccncc3)c(-c3ccc(O)c(Cl)c3)n2)c1`, the growth was 37.5% (inactive).

For the origin of these results see PubChem BioAssay (NCI).
